{"source": "ChEMBL document CHEMBL1157539", "about": "“Thousands of chemical starting points for antimalarial lead identification” (Nature, 2010)", "type_in_all_cases": "functional", "key": {"Plasmodium falciparum [1]": {"test_system": "Plasmodium falciparum", "experiment": "GSK_TCMDC: Inhibition of Plasmodium falciparum 3D7 in whole red blood cells, using parasite LDH activity as an index of growth. Test compounds present at 2uM"}, "Plasmodium falciparum [2]": {"test_system": "Plasmodium falciparum", "experiment": "GSK_TCMDC: Inhibition of Plasmodium falciparum Dd2 in whole red blood cells, using parasite LDH activity as an index of growth. Test compounds present at 2uM"}, "HepG2": {"test_system": "HepG2", "experiment": "GSK_TCMDC: Percent inhibition of human HepG2 cell line. Test compounds present at 10uM."}}, "note": "Residues, ends and D or L forms follow the SMILES beside them. *: point of attachment. Boc = CC(C)(C)OC(=O)*", "data": [{"smiles": "CC(C)(C)c1ccc2[nH]c(-c3ccc(/C=C/C(=O)NC4CCN(Cc5ccccc5)CC4)cc3)nc2c1", "values": [{"measurement": "Inhibition", "setting": "Plasmodium falciparum [1]", "result": 100, "unit": "%"}, {"measurement": "Inhibition", "setting": "Plasmodium falciparum [2]", "result": 96, "unit": "%"}, {"measurement": "Inhibition", "setting": "HepG2", "result": 45, "unit": "%"}]}, {"smiles": "O=C(Nc1ccc(-c2cccc(-c3nc4cc(C(F)(F)F)ccc4[nH]3)c2)cc1)c1ccc(=O)[nH]n1", "values": [{"measurement": "Inhibition", "setting": "Plasmodium falciparum [1]", "result": 87, "unit": "%"}, {"measurement": "Inhibition", "setting": "Plasmodium falciparum [2]", "result": 13, "unit": "%"}, {"measurement": "Inhibition", "setting": "HepG2", "result": 72, "unit": "%"}]}, {"smiles": "CC(=O)N(C)C1CCN(Cc2ccc(-c3cccc(-c4nc5cc(F)ccc5[nH]4)c3)cc2)C1.O=C(O)C(F)(F)F", "note": "(stereo unspecified)", "values": [{"measurement": "Inhibition", "setting": "Plasmodium falciparum [1]", "result": 100, "unit": "%"}, {"measurement": "Inhibition", "setting": "Plasmodium falciparum [2]", "result": 79, "unit": "%"}, {"measurement": "Inhibition", "setting": "HepG2", "result": 28, "unit": "%"}]}, {"smiles": "COc1cc2nc(N3CCC(CNC(=O)c4ccc(-c5ccc(C(=O)N(C)C)cc5OCCO)cc4)CC3)nc(N)c2cc1OC", "values": [{"measurement": "Inhibition", "setting": "Plasmodium falciparum [1]", "result": 100, "unit": "%"}, {"measurement": "Inhibition", "setting": "Plasmodium falciparum [2]", "result": 8, "unit": "%"}, {"measurement": "Inhibition", "setting": "HepG2", "result": 0, "unit": "%"}]}, {"smiles": "Cc1sc(C)c(C(F)(F)F)c1CNCCCNc1cc(=O)c2ccccc2[nH]1.Cl", "values": [{"measurement": "Inhibition", "setting": "Plasmodium falciparum [1]", "result": 96, "unit": "%"}, {"measurement": "Inhibition", "setting": "Plasmodium falciparum [2]", "result": 43, "unit": "%"}, {"measurement": "Inhibition", "setting": "HepG2", "result": 0, "unit": "%"}]}, {"smiles": "COc1cccc2cc(C(=O)N[C@@H](CC(C)C)C(=O)N[C@H](C=NNC(=O)OC(C)(C)C)Cc3ccccc3)oc12", "values": [{"measurement": "Inhibition", "setting": "Plasmodium falciparum [1]", "result": 99, "unit": "%"}, {"measurement": "Inhibition", "setting": "Plasmodium falciparum [2]", "result": 88, "unit": "%"}, {"measurement": "Inhibition", "setting": "HepG2", "result": 11, "unit": "%"}]}, {"smiles": "COc1ccc(CNCc2ccc(F)cc2)cc1-c1ccc(S(=O)(=O)NCCN2CCCC2)cc1.O=C(O)C(F)(F)F", "values": [{"measurement": "Inhibition", "setting": "Plasmodium falciparum [1]", "result": 91, "unit": "%"}, {"measurement": "Inhibition", "setting": "Plasmodium falciparum [2]", "result": 25, "unit": "%"}, {"measurement": "Inhibition", "setting": "HepG2", "result": 38, "unit": "%"}]}, {"smiles": "c1csc(-c2nc(NCC3CCCO3)ncc2-c2ccsc2)n1", "note": "(stereo unspecified)", "values": [{"measurement": "Inhibition", "setting": "Plasmodium falciparum [1]", "result": 89, "unit": "%"}, {"measurement": "Inhibition", "setting": "Plasmodium falciparum [2]", "result": 83, "unit": "%"}, {"measurement": "Inhibition", "setting": "HepG2", "result": 0, "unit": "%"}]}, {"smiles": "Clc1cccc(-c2nc(Nc3ccnc(-c4ccc(CN5CCOCC5)cc4)c3)c3ccccc3n2)c1", "values": [{"measurement": "Inhibition", "setting": "Plasmodium falciparum [1]", "result": 100, "unit": "%"}, {"measurement": "Inhibition", "setting": "Plasmodium falciparum [2]", "result": 65, "unit": "%"}, {"measurement": "Inhibition", "setting": "HepG2", "result": 8, "unit": "%"}]}, {"smiles": "O=C(c1ccco1)N1CCN(c2nc(-c3ccc(Cl)cc3)nc3ccccc23)CC1", "values": [{"measurement": "Inhibition", "setting": "Plasmodium falciparum [1]", "result": 96, "unit": "%"}, {"measurement": "Inhibition", "setting": "Plasmodium falciparum [2]", "result": 91, "unit": "%"}, {"measurement": "Inhibition", "setting": "HepG2", "result": 13, "unit": "%"}]}, {"smiles": "Cc1cc(NCCC(=O)Nc2ccccc2)nc(NCCOc2ccccc2)n1.O=C(O)C(F)(F)F", "values": [{"measurement": "Inhibition", "setting": "Plasmodium falciparum [1]", "result": 100, "unit": "%"}, {"measurement": "Inhibition", "setting": "Plasmodium falciparum [2]", "result": 9, "unit": "%"}, {"measurement": "Inhibition", "setting": "HepG2", "result": 5, "unit": "%"}]}, {"smiles": "O=C(Nc1ccc([N+](=O)[O-])cc1Br)c1cc2ccccc2nc1Cl", "values": [{"measurement": "Inhibition", "setting": "Plasmodium falciparum [1]", "result": 97, "unit": "%"}, {"measurement": "Inhibition", "setting": "Plasmodium falciparum [2]", "result": 68, "unit": "%"}, {"measurement": "Inhibition", "setting": "HepG2", "result": 0, "unit": "%"}]}, {"smiles": "CCN(CCCN1CCCCC1)c1cc(C)nc(Nc2cccc(C(F)(F)F)c2)n1.O=C(O)C(F)(F)F", "values": [{"measurement": "Inhibition", "setting": "Plasmodium falciparum [1]", "result": 100, "unit": "%"}, {"measurement": "Inhibition", "setting": "Plasmodium falciparum [2]", "result": 88, "unit": "%"}, {"measurement": "Inhibition", "setting": "HepG2", "result": 25, "unit": "%"}]}, {"smiles": "CC(C)C[C@H](NC(=O)c1cc2cc(OCCN3CCNCC3)ccc2o1)C(=O)NC1CC[C@@H](C)N(C(=O)Nc2ccc(Cl)cc2)CC1=O.O=C(O)C(F)(F)F", "note": "(stereo partly specified)", "values": [{"measurement": "Inhibition", "setting": "Plasmodium falciparum [1]", "result": 90, "unit": "%"}, {"measurement": "Inhibition", "setting": "Plasmodium falciparum [2]", "result": 92, "unit": "%"}, {"measurement": "Inhibition", "setting": "HepG2", "result": 0, "unit": "%"}]}, {"smiles": "O=C(COc1ccccc1Cl)N1CCc2cc3nccc(N4CCN5CCC[C@H]5C4)c3cc21", "values": [{"measurement": "Inhibition", "setting": "Plasmodium falciparum [1]", "result": 91, "unit": "%"}, {"measurement": "Inhibition", "setting": "Plasmodium falciparum [2]", "result": 99, "unit": "%"}, {"measurement": "Inhibition", "setting": "HepG2", "result": 4, "unit": "%"}]}, {"smiles": "Cl.N=C1N=C(N)NCN1OCc1ccc(Cl)c(Cl)c1", "values": [{"measurement": "Inhibition", "setting": "Plasmodium falciparum [1]", "result": 95, "unit": "%"}, {"measurement": "Inhibition", "setting": "Plasmodium falciparum [2]", "result": 4, "unit": "%"}, {"measurement": "Inhibition", "setting": "HepG2", "result": 14, "unit": "%"}]}, {"smiles": "COc1ccc(-c2nc(NC(=O)Cc3ccc4c(c3)OCCO4)sc2C)cc1", "values": [{"measurement": "Inhibition", "setting": "Plasmodium falciparum [1]", "result": 100, "unit": "%"}, {"measurement": "Inhibition", "setting": "Plasmodium falciparum [2]", "result": 99, "unit": "%"}, {"measurement": "Inhibition", "setting": "HepG2", "result": 0, "unit": "%"}]}, {"smiles": "CC(CNCc1cn(Cc2cc(Br)cc(Br)c2)c2ccccc12)CNc1cc(=O)c2ccccc2[nH]1", "note": "(stereo unspecified)", "values": [{"measurement": "Inhibition", "setting": "Plasmodium falciparum [1]", "result": 100, "unit": "%"}, {"measurement": "Inhibition", "setting": "Plasmodium falciparum [2]", "result": 50, "unit": "%"}, {"measurement": "Inhibition", "setting": "HepG2", "result": 10, "unit": "%"}]}, {"smiles": "COC(=O)CC[C@H](NC(=O)[C@H](C)NC(=O)OC(C)(C)C)C(=O)OC", "note": "(Boc-Ala-Glu(OMe)-OMe)", "values": [{"measurement": "Inhibition", "setting": "Plasmodium falciparum [1]", "result": 95, "unit": "%"}, {"measurement": "Inhibition", "setting": "Plasmodium falciparum [2]", "result": 0, "unit": "%"}, {"measurement": "Inhibition", "setting": "HepG2", "result": 12, "unit": "%"}]}, {"smiles": "CO/C(=C\\C=C\\c1cc2cc(Cl)c(Cl)cc2[nH]1)C(=O)NCCCN1CCCC[C@@H]1C", "values": [{"measurement": "Inhibition", "setting": "Plasmodium falciparum [1]", "result": 99, "unit": "%"}, {"measurement": "Inhibition", "setting": "Plasmodium falciparum [2]", "result": 83, "unit": "%"}, {"measurement": "Inhibition", "setting": "HepG2", "result": 33, "unit": "%"}]}, {"smiles": "Cc1cccc2nc(-c3ccc(-c4ccc(NC(=O)C5CCN(C)CC5)cc4)cc3)[nH]c12", "values": [{"measurement": "Inhibition", "setting": "Plasmodium falciparum [1]", "result": 100, "unit": "%"}, {"measurement": "Inhibition", "setting": "Plasmodium falciparum [2]", "result": 92, "unit": "%"}, {"measurement": "Inhibition", "setting": "HepG2", "result": 28, "unit": "%"}]}, {"smiles": "CNC(=N)c1ccc(NC(=O)c2ccc(C(=O)Nc3ccc(C(=N)NC)cc3)cc2)cc1.Cl", "values": [{"measurement": "Inhibition", "setting": "Plasmodium falciparum [1]", "result": 96, "unit": "%"}, {"measurement": "Inhibition", "setting": "Plasmodium falciparum [2]", "result": 91, "unit": "%"}, {"measurement": "Inhibition", "setting": "HepG2", "result": 6, "unit": "%"}]}, {"smiles": "CC(=O)N(C)c1ccc(C(=O)Nc2cccc(-c3cccc(-c4nc5cc(C(F)(F)F)ccc5[nH]4)c3)c2)cc1", "values": [{"measurement": "Inhibition", "setting": "Plasmodium falciparum [1]", "result": 96, "unit": "%"}, {"measurement": "Inhibition", "setting": "Plasmodium falciparum [2]", "result": 29, "unit": "%"}, {"measurement": "Inhibition", "setting": "HepG2", "result": 31, "unit": "%"}]}, {"smiles": "Fc1cccc(COc2ccc(Nc3ncnc4sc(C#CCNC5CCCC5)cc34)cc2Cl)c1", "values": [{"measurement": "Inhibition", "setting": "Plasmodium falciparum [1]", "result": 100, "unit": "%"}, {"measurement": "Inhibition", "setting": "Plasmodium falciparum [2]", "result": 78, "unit": "%"}, {"measurement": "Inhibition", "setting": "HepG2", "result": 3, "unit": "%"}]}, {"smiles": "CCCCNC(=O)[C@@H]1CCCN1C(=O)c1ccc(O)c(-c2ccc(Cl)c(Cl)c2)c1", "values": [{"measurement": "Inhibition", "setting": "Plasmodium falciparum [1]", "result": 98, "unit": "%"}, {"measurement": "Inhibition", "setting": "Plasmodium falciparum [2]", "result": 92, "unit": "%"}, {"measurement": "Inhibition", "setting": "HepG2", "result": 0, "unit": "%"}]}, {"smiles": "COc1ccc(N2CCN(CCCCNC(=O)c3ccc(NC(=O)c4ccc(C(F)(F)F)cc4)cc3)CC2)c(OC)c1", "values": [{"measurement": "Inhibition", "setting": "Plasmodium falciparum [1]", "result": 100, "unit": "%"}, {"measurement": "Inhibition", "setting": "Plasmodium falciparum [2]", "result": 8, "unit": "%"}, {"measurement": "Inhibition", "setting": "HepG2", "result": 4, "unit": "%"}]}, {"smiles": "NC(=O)c1c(Cl)nc2ccccc2c1Cl", "values": [{"measurement": "Inhibition", "setting": "Plasmodium falciparum [1]", "result": 91, "unit": "%"}, {"measurement": "Inhibition", "setting": "Plasmodium falciparum [2]", "result": 0, "unit": "%"}, {"measurement": "Inhibition", "setting": "HepG2", "result": 2, "unit": "%"}]}]}
